D1 antag – antagonists of human D1 dopamine receptor; P21728; hit rate 3.2% among 360,000; activity change, negative = inhibition, % at 10 µM; HEK293 TREx D1 cells, calcium flux, dopamine EC80; hits give low values; in the data active = activity change below about -30%
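Antagonism measured as reduced calcium response to an EC80 dopamine addition following 180 s compound pre-read; cells were inducible HEK293 Trex D1 plated overnight at 30 C, read kinetically at 1 cycle/sec.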
D1 PAM – human D1 dopamine receptor positive modulation; P21728; HEK293 TREx D1 cells, calcium flux, dopamine EC20 potentiation; potentiation, % at 10 µM; hit rate 0.036% among 360,000; AID 504651; in the data active = potentiation above about 30%
TRHR enhancer – allosteric enhancers of human TRH receptor; P34981; TRHR cells, fluo-8 calcium fluorescence, EC20 TRH enhancement; enhancement, % at 2 µM; hit rate 0.66% among 360,000; AID 493056; in the data active = enhancement above about 30%
Target sequence (P34981 whole entry, looked up): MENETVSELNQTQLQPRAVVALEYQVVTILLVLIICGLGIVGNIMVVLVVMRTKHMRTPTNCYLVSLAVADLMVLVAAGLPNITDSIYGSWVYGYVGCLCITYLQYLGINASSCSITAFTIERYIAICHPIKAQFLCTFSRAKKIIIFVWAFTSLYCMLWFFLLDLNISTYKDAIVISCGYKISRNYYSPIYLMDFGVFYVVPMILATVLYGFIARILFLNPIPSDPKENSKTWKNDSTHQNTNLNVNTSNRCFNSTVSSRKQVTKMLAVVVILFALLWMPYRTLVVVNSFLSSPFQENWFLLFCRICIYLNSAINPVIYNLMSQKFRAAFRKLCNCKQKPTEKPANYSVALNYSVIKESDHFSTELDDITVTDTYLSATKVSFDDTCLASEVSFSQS
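Enhancer read-out: after compound pinning and an initial kinetic agonist-mode read, an EC20 of TRH (10 nM final) was injected and fluo-8 calcium signal (Ex 480/Em 530) followed at 1 s/cycle for 100 cycles in TRHR-expressing cells.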
D1 ag – activates the human D1 dopamine receptor; activation, % at 2 µM; hit rate 1% among 360,000; HEK293 T-REx D1 cells, calcium flux, agonist mode; P21728; AID 504660
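Tetracycline-induced HEK293 TREx D1 cells, force-coupled to calcium signalling, were dye-loaded with a no-wash calcium kit. Compound was pin-added after a 10 s baseline. Fluorescence was read kinetically at 1 cycle/s for 180 s, with calcium rises flagged as agonism.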
TRHR agonist – TRH receptor (human) agonism | P34981 | TRHR cells, calcium flux fluo-8, FDSS agonist mode | activation, % at 2 µM | hit rate 0.18% among 360,000 | AID 493084
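Agonist-mode FDSS calcium read (Ex 480/Em 530, 1 s cycles) in 1536-well TRHR cells with fluo-8 dye, after 10-cycle baseline and 23 nL compound addition; TRH at EC20 (10 nM final) added afterwards for the enhancer phase.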
Large screens that a line does not name were inactive; ! = a repeat was not active. Rows were chosen to be rich in hits. Some 4.7% of all compounds tested hit in one or more screens of this group. Rule as the data show it, unless noted: active = activation above about 30%; inactive = the rest.

COCCN(C(=S)Nc1ccccc1OC)C1CCN(C(C)=O)CC1	D1 antag -35
COc1cccc(/C=C/c2nc(C#N)c(N3CCCCC3)o2)c1	none
O=C(Nc1ccc2nc(SCC(=O)N3CCCC3)sc2c1)c1cccc(Br)c1	none
O=C(NC1CCCCC1)c1ccc(Cn2c(SCc3cccc(F)c3)nc3cccnc32)cc1	D1 antag -65
Cc1ccc(S(=O)(=O)NCCC(=O)NC2CC2)cc1	none
O=C(Nc1ccc(Oc2ccccc2)cc1)c1ccc(F)c(S(=O)(=O)N2CCN(c3cccc(Cl)c3)CC2)c1	none
CCN(CC)S(=O)(=O)c1ccc(S(=O)(=O)N2CCN(CCC#N)CC2)cc1	none
CCOC(=O)c1cccc(NC(=O)COc2nsnc2N2CCOCC2)c1	none (no result: D1 PAM)
Cc1[nH]nc2c1C(c1ccc(F)cc1)C(C#N)=C(N)O2 (stereo not given)	none
Cc1ccc(C)c(N2CCN(c3nc4ccccc4c(=O)n3-c3ccc(Cl)cc3)CC2)c1	D1 antag -56
Fc1ccc(C2=NNC(=NCc3ccccc3)SC2)cc1F	D1 antag -40.2
COc1cccc(N2CCN(C(=O)c3cccnc3)CC2)c1	D1 antag -39
CCc1c(C)nc(SCC(=O)Nc2nc(-c3ccc(OC)cc3)cs2)[nH]c1=O	D1 antag -33
COc1ccc(-n2nc([N+](=O)[O-])c(=NCCc3ccc(C)cc3)n2O)cc1	none
O=C(Nc1ccncc1)C1c2ccccc2Oc2ccccc21	D1 ag 43.9
O=C(Nc1ccc(F)cc1Cl)C1=COCCO1	none
COC(=O)c1ccccc1CSc1nsc(/C=C/N(C)C)c1C#N	none
Cc1ccc(N(C)S(=O)(=O)c2cccc(C(=O)Nc3ccc(N4CCOCC4)cc3)c2)cc1	D1 antag -39
O=C(CCN1C(=O)/C(=C/C=C/c2ccccc2)SC1=S)Nc1ccccn1	TRHR enhancer 39
Cc1ccc(NC(=O)CN(C)C(=O)c2cccc(-n3cccc3)c2)cc1	D1 antag -39.5
CCC(=O)Nc1ccc(N2CCN(Cc3ccccc3)CC2)cc1	none
FC(F)(F)c1cccc(OCC2CNC(=S)O2)c1 (stereo not given)	none
COc1ccc(NC(=O)CSc2nc3ccc(OC)cc3[nH]2)cc1	none
Cc1cnc(C(=O)Nc2ccc(C(C)C)cc2)cn1	D1 antag -31
Cc1ccc(C)n1-n1cnc2sc3c(c2c1=O)CCC3	D1 antag -33.0
CCC(C)NC(=O)CN1C(=O)COc2ccc(S(=O)(=O)N3CCOCC3)cc21 (stereo not given)	TRHR enhancer 30!
CC(C)CN(CC(C)C)C(=O)c1cc(S(=O)(=O)N2CCCCC2)c[nH]1	none
Fc1ccc(CCNC(=S)Nc2ccc(F)c(Cl)c2)cc1	D1 antag -32
C#CCN1C(=O)S/C(=C\c2ccc(-c3ccc(Cl)c(C(=O)O)c3)o2)C1=O	TRHR enhancer 32
O=C(COCc1cc(-c2cccs2)on1)Nc1ccc(OC(F)(F)F)cc1	none
COc1ccccc1CNC(=O)CN(C)S(=O)(=O)c1ccc2c(c1)c(=O)n(C)c(=O)n2C	D1 antag -37
CC(OC(=O)Cc1c[nH]c2ccccc12)C(=O)NC1CCCCC1C (stereo not given)	D1 antag -31
COc1ccccc1NC(=O)CSC1=Nc2ccccc2N=C(c2ccc(F)cc2)C1	none
CCOc1ccc(N2CC(O)(c3ccc(F)cc3)[N+]3=C2CCCC3)cc1 (stereo not given)	D1 antag -44
OC(COCC1COc2ccccc2O1)CN1CCc2ccccc2C1 (stereo not given)	D1 ag 33
Oc1ccc(C[C@H]2CNCCN2CCc2cc(C(F)(F)F)cc(C(F)(F)F)c2)cc1	none
Cc1cc(C)c2nc3sc(C(=O)N4CCOCC4)c(N)c3cc2c1	D1 ag 38
COc1ccc(/C=C2\CCc3ccccc3C2=O)cc1Cn1cccn1	D1 antag -49
CCCCSc1nnc2c(n1)OC(c1ccc(Br)s1)Nc1ccccc1-2 (stereo not given)	none
Cc1c(C(=O)Nc2ccc(C(C)C)cc2)sc2nc3n(c(=O)c12)CCC3	none
Cc1ccc(CNC(=O)C2COc3ccccc3C2)cc1 (stereo not given)	none
CCN(CC(=O)Nc1ccccc1C(F)(F)F)C(=O)CN1C(=O)NC2(CCCC2)C1=O	none
O=C(Cc1ccccc1)Nc1cccc(N2CCCC2)c1	D1 antag -35
Nc1cc(S(=O)(=O)Nc2cc(Cl)ccc2Cl)ccc1N1CCCC1	D1 antag -33
CCOC(=O)c1c(CSc2ccccc2)n(C)c2cc(Br)c(OCC(O)CNC(CO)(CO)CO)cc12 (stereo not given)	D1 antag -47
CCc1ccc(NC(=O)c2cnc(N3CCN(c4ccccn4)CC3)c3ccccc23)cc1	D1 antag -40.3
CN(C)Cc1ccccc1Sc1ccc(O)cc1O	TRHR enhancer 30.2
Clc1ccc(CSc2snnc2-c2ccccc2)c(Cl)c1	D1 ag 51
CCc1ccccc1NC(=O)CCS(=O)(=O)c1cccc2nonc12	none
CNCc1ccccc1Sc1cc(O)ccc1O	none
O=C(CCCSc1ccc(Cl)cc1)Nc1cc(S(=O)(=O)N2CCOCC2)ccc1O	D1 antag -45
C=CCc1cc(F)c(S(=O)(=O)N2CCN(S(=O)(=O)c3ccc4c(c3)OCCO4)CC2)cc1F	none
O=C(COc1ccccc1O)Nc1ccc(Cl)cc1	D1 antag -36
COC(=O)C1=CN(Cc2ccc(OC)cc2)C=C(C(=O)OC)C1c1cc(OC)c(OC)c(OC)c1	none
CC(=O)N1CCc2c(sc3c2c(=O)n(-c2ccc(C)cc2)c(=O)n3Cc2c(F)cccc2Cl)C1	none
O=c1oc(-c2ccc(Br)cc2)nc2ccccc12	none
CC1CCc2c(sc(NC(=O)c3ccccc3)c2C(=O)Nc2ccccc2)C1 (stereo not given)	none
COc1ccc([C@H]2CC(=O)C=C(c3ccccc3OC)C2)cc1OC	D1 antag -46
CCCCCN(C(=O)CCC(=O)OCC(=O)c1cccc(OC)c1)c1c(N)n(CCCC)c(=O)[nH]c1=O	none
CC(=O)N1CCCc2cc(S(=O)(=O)NCc3cccc(C)c3)ccc21	none
COC(=O)c1ccc(NC(=O)CN2C(=O)CC(c3ccccc3)Sc3ccccc32)cc1 (stereo not given)	none
CCOC(=O)c1ccc(NC(=O)N2CCc3ccccc3C2)cc1	D1 antag -39
COc1cccc(/C=N/Nc2snc(SC)c2C#N)c1O	D1 antag -41.3, D1 ag 37.0
CC1(c2ccccc2)NC(=O)N(CC(=O)N2CCN(S(=O)(=O)c3cccs3)CC2)C1=O (stereo not given)	none
Cc1ccccc1Nc1nc(N)nc(COC(=O)CCS(=O)(=O)c2ccccc2)n1	none
CCCN1CCN(c2nc3c([nH]2)c(=N)ncn3CC(O)CO)CC1 (stereo not given)	none
CC(C)CCn1c(=O)c2cccnc2n(CC(=O)Nc2ccccc2F)c1=O	none
O=c1[nH]nc(SCc2ccccc2)n1C1CC2C=CC1C2 (stereo not given)	D1 antag -32
CCCCNC(=S)N=Nc1c(O)[nH]c2ccccc12	D1 antag -31

Assay outcomes deposited in PubChem by National Center for Advancing Translational Sciences (NCATS).
